± gives the standard deviation of the averaged measurements.

Experiment [1] has as its system DLD1. Put plainly: cell viability (CellTiter-Glo) relative to plate median (fraction of plate median); higher = more viable cells. The settings on record: 5 µM; treatment time 24 h; reporter: 7TFP. In short, it runs like this:
(§1)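 Colorectal cancer cell lines stably transduced with lentiviral TCF/Wnt firefly luciferase reporters (7TFP or TCF4/Wnt) were seeded in 384-well plates. 24 h later they received library compounds at a final 5 µM for 24 h. Parallel plates were read for firefly luciferase or CellTiterGlo luminescence on a Tecan F500 reader. Each well's signal was normalised to the plate median (webcellHTS2, additive, no log transformation), and the mean of two independent replicates is reported.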

In another experiment the test system is HCT116. Described as above. The following applies: 5 µM; treatment time 24 h; reporter: TCF4/Wnt. In short, it runs like this: as §1
Experiment [2] concerns SW480. The description is as above. The following applies: 5 µM; treatment time 24 h; reporter: 7TFP. In short, it runs like this:
as §1

In experiment [3] the test system is DLD1. Put plainly: TCF/Wnt firefly luciferase reporter signal relative to plate median (fraction of plate median); higher = higher Wnt reporter signal. The settings on record: 5 µM; treatment time 24 h; reporter: 7TFP. The procedure, abridged: as §1
Experiment [4] deals with SW480. Described as above. The settings on record: 5 µM; treatment time 24 h; reporter: 7TFP. In short, it runs like this:
as §1

For the molecule `C=C[C@@H]1C2=CCOC(=O)C2=CO[C@H]1O[C@@H]1O[C@H](CO)[C@@H](O)[C@H](O)[C@H]1O`, the cell viability in the experiment with DLD1 [1] is 0.971 ± 0.098; in the experiment with HCT116, 0.9495 ± 0.0078; with SW480 [2], 1.03. In addition, the entries for the “TCF/Wnt firefly luciferase reporter signal” value in the experiment on DLD1 [3] and with SW480 [4] were 0.923 ± 0.12 and 0.926 ± 0.034, respectively.

Take `COC(=O)C1=CCCN(C)C1`: the cell viability in the experiment with DLD1 [1] was 0.991 ± 0.13; in the experiment on HCT116, 1.07 ± 0.042; in the experiment with SW480 [2], 1.1 ± 0.099. Further, the “TCF/Wnt firefly luciferase reporter signal” value in the experiment with DLD1 [3] stood at 1.07 ± 0.11; in the experiment with SW480 [4] it was 1.05 ± 0.064.

These data come from the supplement of paper PMC6522484.
